This note sets out measurements from PubChem BioAssay AID710 (SRMLSC, 2007).

SMILES strings stand for the structures. Among all 98,000 compounds or so, about 150 (0.15%) were called active.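 The calls were made as follows: active = growth inhibition above about 50% at one test dose (limit read from the data); inactive = the rest.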 The full list was thinned out, with actives kept by preference.

The assay can be described thus: antibacterial activity against E. coli BW25113 – strain BW25113, expanded library, OD600, primary screen (AID 710).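 Also: growth measured after 20 h incubation at 37 °C.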 The settings on record: OD600 absorbance, at 100 µM, stronger effect = higher value.
As to `Cc1ccc(C(=O)N2CCN(C(=O)N3CCOCC3)CC2)cc1`, the growth inhibition is 0% (inactive).

On to `c1ccc2c(C[n+]3csc4ccccc43)cccc2c1`, for which the growth inhibition was -14% (inactive).

Turning to `Cc1ccc(N(CC(=O)Nc2cccc(N(C)S(C)(=O)=O)c2)S(C)(=O)=O)cc1`, the growth inhibition is -5% (inactive). As for `COc1ccc(/C(N)=N/OC(=O)Oc2ccccc2)cc1`, the growth inhibition is -14% (inactive). With `COc1ccc(-c2nn(C)c(=O)c3ccccc23)cc1NC(=O)COc1ccccc1`, the growth inhibition was 2% (inactive). For `O=C(NC1(C(F)(F)F)NC(=O)N(Cc2cccnc2)C1=O)c1ccccc1Cl` (stereo unspecified), the growth inhibition was -1% (inactive). Turning to `O=C1/C(=C/c2cccs2)CCc2ccccc21`, the growth inhibition is 7% (inactive).

Take `CCCC(=O)Nc1nc2ccc(NC(=O)c3cccnc3)cc2s1`: the growth inhibition is 8% (inactive). Consider `CCCCNC(=O)C1CCCN(S(=O)(=O)c2ccc(S(=O)(=O)NCC(C)C)cc2)C1` (stereo unspecified), for which the growth inhibition is -1% (inactive). On to `COc1cccc(N(CC(=O)NCCSc2ccccn2)S(C)(=O)=O)c1`, for which the growth inhibition is -2% (inactive).

For `O=C(c1ccc2c(c1)OCO2)N1CCN(C(=O)c2ccco2)CC1`, the growth inhibition is 2% (inactive). On to `CCOCCOCCC(C(=O)O)P(=O)(c1ccccc1)c1ccccc1` (stereo unspecified), for which the growth inhibition was 7% (inactive).

Consider `O=[N+]([O-])c1ccccc1OCCCCN1CCCCC1`, for which the growth inhibition is 8% (inactive). For `Cc1cc(-c2ccccc2)nc(N2CCC(C(=O)NC34CC5CC(CC(C5)C3)C4)CC2)n1` the value was -9% (inactive); for `CCOc1ccccc1C(=O)NCCCn1ccnc1`, 10% (inactive); for `N=c1c2c(-c3ccccc3)c(-c3ccccc3)n(Cc3ccccc3)c2ncn1CCCO`, 13% (inactive). In the case of `CC(C)Cn1cnc2c1c(=O)n(CC(O)c1ccccc1)c(=O)n2CC(C)C` (stereo unspecified), the growth inhibition is 8% (inactive). The value for `CCC(=O)Nc1ccc(S(=O)(=O)NCC2CCCO2)cc1` (stereo unspecified) was 3% (inactive); that for `Cc1ccc(C)c(N2C(=O)CS/C2=N\NC(=O)c2ccccc2Cl)c1` was 1% (inactive); that for `S=c1[nH]nc(-c2ccc(Cl)cc2)n1CC1CCCO1` (stereo unspecified) was 2% (inactive). As to `CCCCNc1ccc(C(=O)Nc2cccc(C)n2)cc1[N+](=O)[O-]`, the growth inhibition was 4% (inactive). The value for `CCOc1ccc(N=C2NC(=O)S/C2=C\c2ccc(O)cc2)cc1` was -8% (inactive); that for `COc1cc(CNCc2cccs2)cc(Br)c1OC` was 5% (inactive). Regarding `COc1ccc(/C=C2\CCCC3C2=NN(C(=O)c2scnc2C)C3c2ccc(OC)cc2)cc1` (stereo unspecified), the growth inhibition is -16% (inactive).

For `COc1ccc([N+](=O)[O-])cc1C1NN=C(c2cccc3ccccc23)S1` (stereo unspecified), the growth inhibition is 3% (inactive). In the case of `Cc1ccc(C(c2nnnn2CS(=O)(=O)c2ccc(C)cc2)N2CCC(C)CC2)cc1` (stereo unspecified), the growth inhibition was -1% (inactive). In the case of `S=c1[nH]nc2c3c4c(sc3ncn12)CCCC4`, the growth inhibition was 1% (inactive). The value for `Cc1ccc(S(=O)(=O)N(C)C2(C)CCS(=O)(=O)C2)cc1` (stereo unspecified) was 4% (inactive); that for `Cc1ccc(C2CC2C(=O)NN)cc1` (stereo unspecified) was -12% (inactive). On to `COc1ccc(N2CCN(C(=O)CCc3nc(-c4ccc(C)cc4)no3)CC2)cc1`, for which the growth inhibition was -5% (inactive). For `O=C(Nc1ccc2nc3n(c(=O)c2c1)CCCCC3)c1ccccc1Cl`, the growth inhibition is -6% (inactive). `O=C(CNC(=O)c1ccccc1)NCC(=O)OCc1ccc(Cl)cc1`: the growth inhibition is 1% (inactive). On to `O=C(CCN1C(=O)c2ccccc2C1=O)Nc1cccc(F)c1`, for which the growth inhibition was 0% (inactive). As to `CN(C)c1nc(N)nc(CSc2ccccn2)n1`, the growth inhibition is -1% (inactive). Turning to `S=C1SCN(CCN2CCOCC2)CN1Cc1ccccc1`, the growth inhibition is 50% (active). The value for `Cc1ccn(C(CC(=O)c2ccc(Br)cc2)C(=O)O)n1` (stereo unspecified) was 8% (inactive); that for `CC(C)c1ccc(C(=O)NCCCc2ccccc2)cc1` was 1% (inactive). For the molecule `CCOC(=O)c1cc2c(ccn2C)n1CC(=O)N1CCC(C)CC1`, the growth inhibition was -6% (inactive).

As to `C=CCn1c(SCC(=O)/C(C#N)=C(\C)N)nc2sc(C)c(C)c2c1=O`, the growth inhibition is -6% (inactive). Consider `O=C(Cc1ccccc1)N/N=C/c1ccc(Cl)cc1Cl`, for which the growth inhibition is 1% (inactive). Consider `CSc1ccc(CCNC(=O)C2CCN(c3nnc(-n4cccc4)s3)CC2)cc1`, for which the growth inhibition is -3% (inactive). `NC(=O)COc1ccc(/C=N/NC(=O)C2CCCN2S(=O)(=O)c2ccc(Cl)cc2)cc1` (stereo unspecified): the growth inhibition was 6% (inactive). The value for `N#Cc1ccc(-c2ccc(Cl)cc2)nc1Oc1ccc(F)cc1` was -7% (inactive); that for `O=C(CSc1nnc(-c2cccs2)n1Cc1ccccc1)N1CCc2ccccc2C1` was -18% (inactive). As for `O=C(NCC1CCCO1)/C(=C\c1ccco1)NC(=O)c1ccccc1` (stereo unspecified), the growth inhibition was -5% (inactive). Take `COC(=O)C1=C(Nc2ccc(OC)cc2)C=C(C)C(C(=O)OC)C1c1ccc(C)cc1` (stereo unspecified): the growth inhibition is -13% (inactive). For the molecule `O=C(/C=C/NNC(=O)c1cccc(Br)c1)c1ccccc1`, the growth inhibition is -3% (inactive). In the case of `O=C(CCN1c2ccccc2Sc2ccccc21)Nc1ccccc1`, the growth inhibition is -21% (inactive). Regarding `CCOC(=O)C1=C(CN2CCc3ccccc32)NC(=O)NC1c1ccc(Cl)cc1` (stereo unspecified), the growth inhibition was -2% (inactive). With `Cc1cccc(NC(=O)C(C)N2C(=O)C3C4CC(C(Br)C4Br)C3C2=O)c1` (stereo unspecified), the growth inhibition was 7% (inactive). As for `Cc1ccc2nc(SCc3nnc(-c4ccccc4[N+](=O)[O-])o3)c(C#N)cc2c1`, the growth inhibition was -15% (inactive). For `CCCNC(=O)c1ccccc1NC(=O)CSCc1ccc(OC)cc1` the value was 0% (inactive); for `COC(=O)COc1ccc(S(=O)(=O)Nc2ccc(NC(C)=O)cc2)cc1`, 0% (inactive). With `Cc1cccc(NC(=O)N(Cc2cc3cc(C)cc(C)c3[nH]c2=O)CC2COCCO2)c1` (stereo unspecified), the growth inhibition is -1% (inactive). For `CC(=O)c1ccc2c(c1)c1ccccc1n2CC(C)C`, the growth inhibition was -1% (inactive). The value for `O=C(CN1CCSCC1)N/N=C/c1ccc(F)cc1` was 2% (inactive); that for `CCOc1ccc(NC(=O)c2ccccc2NS(C)(=O)=O)cc1` was -4% (inactive). As for `Cn1sc(NC(=O)c2ccccc2)nc1=O`, the growth inhibition is -5% (inactive). As to `ON=C1/C(=N\O)CC2(C/C1=N/O)OCCO2`, the growth inhibition is 57% (active). In the case of `COC(=O)[C@@H](NC(=O)Nc1cc(Cl)ccc1C)C(C)C`, the growth inhibition is 2% (inactive). `CC1(C)C2CCC1(C)C(OC(=O)CCn1ccnc1)C2` (stereo unspecified): the growth inhibition is 6% (inactive).

Turning to `CCOc1ccc(C(O)Cn2c(=N)n(CCN3CCCCC3)c3ccccc32)cc1` (stereo unspecified), the growth inhibition was -1% (inactive). With `COc1ccc(S(=O)(=O)Nc2ccc(F)cc2)c(C)c1C`, the growth inhibition is 11% (inactive). With `NC(N)=N/N=C/c1ccc(OCc2ccc(Cl)cc2Cl)cc1`, the growth inhibition was 97% (active). With `Cc1ccc(Cc2c(C)nc3nc(SCC(=O)NCCN4CCOCC4)nn3c2C)cc1`, the growth inhibition was -9% (inactive).

As for `Nc1c(-c2ccc(F)cc2)cnn1C1CCS(=O)(=O)C1` (stereo unspecified), the growth inhibition is 15% (inactive). The value for `COc1ccccc1CSc1nc2ccccc2[nH]1` was 8% (inactive). On to `FC(F)(F)c1cccc(NC(=S)Nc2cccc(Cl)c2)c1`, for which the growth inhibition was 50% (active). `COc1ccc(-n2nc(C(=O)NCC(=O)Nc3cccc(C)n3)c3ccccc3c2=O)cc1`: the growth inhibition was -15% (inactive).

As to `Cc1cc(C)cc(OCC(=O)Nc2nc3ccc([N+](=O)[O-])cc3s2)c1`, the growth inhibition is -14% (inactive). Regarding `CC(C)(C)c1ccc(OC2=CS(=O)(=O)c3ccccc32)cc1`, the growth inhibition is -3% (inactive).

Consider `O=C(c1ccccc1)C(Cn1cncn1)C(Sc1ccccc1)c1ccccc1` (stereo unspecified), for which the growth inhibition is -9% (inactive). For `Cc1cc([N+](=O)[O-])ccc1NCc1cccc([N+](=O)[O-])c1`, the growth inhibition was -11% (inactive).

As for `CCN(CC)S(=O)(=O)c1ccc2c3c(cccc13)C(=O)S2`, the growth inhibition was 1% (inactive).

With `COc1ccccc1NC(=O)COc1ccc(C(=O)OCC(=O)N(C(C)C)C(C)C)cc1OC`, the growth inhibition was -6% (inactive). The value for `COc1ccc(NC(=O)CC2COc3ccccc3O2)c(OC)c1` (stereo unspecified) was 7% (inactive); that for `CCCOc1ccc(C2NC(=O)NC(c3ccccc3)=C2C(C)=O)cc1OCC` (stereo unspecified) was -2% (inactive); that for `Cc1cc(C)c(S(=O)(=O)N2C=CC(C(F)(F)F)=NCC2)c(C)c1` was 7% (inactive). As to `c1ccc(COc2ccccc2CNCc2cccnc2)cc1`, the growth inhibition is 3% (inactive). For `FC(F)(F)c1ccc2nnc(-c3c(Cl)cccc3Cl)n2c1`, the growth inhibition is -2% (inactive). For `CCN(CC)C(=O)CSC1c2ccccc2C(=O)N1c1ccccc1` (stereo unspecified) the value was 1% (inactive).

For `CC1(C)Cc2nc3sc4c(SCC(=O)NC(c5ccccc5)c5ccccc5)ncnc4c3cc2CO1`, the growth inhibition was -10% (inactive).

Turning to `N#C/C(=C1/CCCN1)c1ccccn1`, the growth inhibition is 3% (inactive). For `N/C(=N\OC(=O)Nc1ccc(Cl)c(Cl)c1)c1ncc(C(F)(F)F)cc1Cl` the value was 8% (inactive); for `Cc1cc2c(cc1C)N(C(=O)CN1C(=O)c3ccccc3C1=O)C(C)(C)c1ssc(=S)c1-2`, -26% (inactive); for `COc1ccc(CN2CN(C(C)C)CSC2=S)cc1`, 38% (inactive). The value for `Cn1c(-c2sc3cc(C(F)(F)F)cnc3c2-c2ccccc2)n[nH]c1=S` was -2% (inactive); that for `CN(C)C(=O)c1cc(Br)ccc1Cl` was 2% (inactive).

For the molecule `OCCNc1nc2ccccc2[nH]1`, the growth inhibition was 2% (inactive).

As for `Cc1cc(C)c2c(-n3cccc3)c(C(=O)NNS(=O)(=O)c3ccc(F)cc3)sc2n1`, the growth inhibition was 16% (inactive).

Turning to `CCOc1cccc(SCc2noc(C(=O)NC(C)C)c2C(=O)O)c1`, the growth inhibition was -4% (inactive). The value for `C=CCOC(=O)C1=C(C)NC(C)=C(C(=O)OCC=C)C1c1cccs1` was 5% (inactive); that for `CC(=O)c1c(C)n([O-])c2ccccc2[n+]1=O` was 100% (active). Consider `O=C(Nc1nnc(-c2ccc(Cl)cc2)o1)c1ccccc1Br`, for which the growth inhibition is 57% (active). As to `CCN1CCN(c2ccc([N+](=O)[O-])cc2C(=O)c2ccc(Cl)cc2)CC1`, the growth inhibition was 8% (inactive).

Regarding `Cc1cc(OC(=O)c2c(Cl)cccc2Cl)nc(C)n1`, the growth inhibition was 5% (inactive). Turning to `CNC(=S)NNC(=O)c1sccc1OCc1ccccc1`, the growth inhibition is -7% (inactive). For `O=C(CN(c1ccccc1)S(=O)(=O)c1ccc(Cl)cc1)Nc1ccccc1C(=O)N1CCCC1` the value was -17% (inactive); for `O=C(NC(Nc1nc2ccc([N+](=O)[O-])cc2s1)(C(F)(F)F)C(F)(F)F)c1ccccc1`, 50% (active).

On to `CC(CN1CCOCC1)c1ccccc1` (stereo unspecified), for which the growth inhibition is 4% (inactive). The value for `COC(=O)c1c(CCl)noc1C(=O)NC(C)C` was 1% (inactive).
